A selection: hits, their analogues and other compounds. The true share with any hit is near 10%.
Pf growth 48h = inhibits P. falciparum growth in the first generation, 48 h; P. falciparum luciferase growth in erythrocytes, 48 h; Potency, µM (titrated, usually from 28.7 µM), without a hit: at the top dose activity change, negative = inhibition, usual class: inhibitors; actives 5.9% (n = 310,000); AID 504832; further: on the % scale 0 is the no-effect control and ±100 the full control effect
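Cell-based growth assay: transgenic P. falciparum expressing firefly luciferase, cultured in red cells within RPMI 1640 containing 0.5% w/v Albumax, 24 mM bicarbonate and gentamycin. A drop in luciferase activity indicates inhibition.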
NS1 function inh = inhibitors of influenza NS1 protein function; Potency, µM (highest dose often 46.1 µM), for inactives: at the highest dose activity, positive = more growth; actives 0.4% (n = 270,000); calls by dose curve; further: actives are rising curves; nearly all actives have a fitted effect of over 50% in size
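OD600 was taken as the measure of yeast growth restored by compound in an NS1-expressing S. cerevisiae strain. Cells had been washed out of glucose medium and diluted 1:100 into galactose -URA medium, pH 6.0.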
SARS PLpro yeast = blocks SARS-CoV papain-like protease in a yeast assay | S. cerevisiae expressing SARS-CoV PLpro, growth rescue | AID 485353 | actives 0.19% (n = 330,000) | Potency, µM (titrated, usually from 32.9 µM), inactives show top-dose activity, positive = growth rescue, hits mostly activators; calls by dose curve; further: 0% is about no effect; nearly all actives have a fitted effect of over 55% in size
Pf growth 96h = inhibits malaria parasite growth, 96 h. P. falciparum luciferase reporter growth, 96 h. Potency, µM (titrated, usually from 28.7 µM), inactives show at the top dose activity change, negative = inhibition, usual class: inhibitors. actives 6.9% (n = 320,000). AID 504834; further: on the % scale 0 is the no-effect control and ±100 the full control effect
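Erythrocytes infected with luciferase-expressing P. falciparum were dispensed at 2% hematocrit and 0.05% parasitemia (final), then incubated with compounds 96 hours at 37 C in 5% CO2. Luminescence after detection reagent addition reported growth.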
* = called active by the depositor; ? = inconclusive; . = no result given; [ ] = another dose, or the depositor's remark. Unless noted, the call rests on the fitted dose curve; in most records, active means well fitted inhibition curve with a large enough effect; inconclusive means small, poorly fitted or top-dose-only effect, or another doubt; inactive means no such curve, though single readings can be large or run the other way. Potency means the concentration at half of the fitted maximal effect.

SMILES | Pf growth 48h | NS1 function inh | SARS PLpro yeast | Pf growth 96h
O=C1c2nccnc2C(=O)N1c1ccc(C(F)(F)F)cc1 | 19% | . | -5% | 69%
CC(C)(C)OC(=O)NCCCC[C@H](NC(=O)c1[nH]cnc1C(=O)Nc1ccc(Cl)cc1)C(=O)OC(C)(C)C | 5.2µM* | 17% | 0% | 5.9µM*
CCN1/C(=C\c2ccc3cc(C)ccc3[n+]2CC)Sc2cc(C)c(C)cc21 | 5.2µM* | . | -25% | 31%
COc1ccc(N(C(=O)c2snc(C(N)=O)c2N)C(C(=O)NC2CCCCC2)c2ccc(C)o2)c(OC)c1 (stereo unspecified) | 13µM* | 17% | -1% | 50%
O=C(CNc1cccc(F)c1)Nc1cccc(S(=O)(=O)N2CCCCC2)c1 | 14% | . | -1% | 34%
O=C(CCNC(=O)c1ccc(Br)cc1)NCCCSc1ccccc1 | -21% | . | -7% | 4%
Nc1ccc2nc(-c3cccc(-c4nc5ccc(N)cc5[nH]4)n3)[nH]c2c1 | 2.1µM* | 2% | -2% | 0.52µM*
c1ccc(C2[C@H]3CN(Cc4cccnc4)[C@H](c4ccccc4)C34CC2(c2cccnc2)C4)cc1 (stereo partly specified) | 2.3µM* | -42% | -12% | 2.9µM*
COc1ccccc1N(C(=O)c1ccncc1)c1nc(-c2ccc([N+](=O)[O-])cc2)cs1 | 9.3µM* | 18% | -35% | ?
Cc1cccc(N2N=C(C(=O)Nc3ccc(Cl)c(S(=O)(=O)N4CCOCC4)c3)CCC2=O)c1 | 12µM* | . | 5% | ?
CC(=O)C1(O)Cc2c(O)c3c(c(O)c2C(OC2CC(N)C(O)C(C)O2)C1)C(=O)c1c(O)cccc1C3=O (stereo unspecified) | 1.5µM* | . | . | 0.85µM*
Cc1cc2cc(CNC(=O)c3ccc(Br)o3)ccc2n1C | ? | -1% | 0% | 9.3µM*
O=C(Nc1cccc(C(F)(F)F)c1)C12CC3CC(CC(C3)C1)C2 | 13µM* | 2% | -25% | -7%
NS(=O)(=O)c1ccc(CNC(=O)c2cccnc2Cl)cc1 | 28% | 1% | 1% | 29%
COc1cc2ncnc(N[C@H](C)c3ccccc3)c2cc1OC | ? | -3% | 1% | 13µM*
C#CCOCCOCCOCCNc1nc(N2CCN(C(=O)CCCCCCCCCCNC(=O)[C@H](CCCCN)n3cc(CCCC(=O)O)nn3)CC2)nc(N2CCN(C(=O)CCCCCCCCCCNC(=O)[C@@H]([C@H](C)O)n3cc(C)nn3)CC2)n1 | 5.2µM* | . | -5% | 5.9µM*
CC(C)(C)CNCCO | . | -5% | . | .
CCOc1ccc(S(=O)(=O)Nc2ccccc2C(=O)Nc2ccccc2N2CCOCC2)cc1 | -13% | -5% | -3% | .
COc1nc(-c2ccc(C)cc2)ccc1-c1noc(-c2cccnc2)n1 | 23% | -4% | 8% | 12µM*
CC(O)CNCc1ccc(-c2ccccc2)cc1 (stereo unspecified) | -5% | -11% | -7% | -11%
CC(C)(C)NC(=O)CN(C(=O)c1snc(C(=O)NC2CCCCC2)c1N)c1ccc(F)cc1 | 7.4µM* | 17% | 2% | ?
O=C(NCCc1ccccc1)C1CC(=O)N(c2ccc3c(c2)OCCO3)C1 (stereo unspecified) | ? | . | 2% | -2%
O=C(NCCc1ccc(F)cc1)Nc1ccc([N+](=O)[O-])cc1 | ? | -92% | -13% | -5%
O=C(CC1S/C(=N/N=C/c2c[nH]c3ccc(OCc4ccccc4)cc23)NC1=O)Nc1ccccc1 (stereo unspecified) | 18% | 3% | -18% | 12µM*
N#CC1=C(Nc2ccccc2)SC=C(c2ccc(Cl)c(Cl)c2)N=C1N1CCOCC1 | 13µM* | 10% | 1% | ?
SMILES | Pf growth 48h | NS1 function inh | SARS PLpro yeast | Pf growth 96h
COC(=O)C1=C(c2ccc(F)cc2OCc2ccccc2)C[C@@H]2CC[C@H]1N2C(=O)NCc1ccccc1 | 9.3µM* | . | -1% | 4.1µM*
CC(=O)c1ccc(N2CCN(C(=O)c3ccc4c(=O)n(-c5ccccc5)c(=O)[nH]c4c3)CC2)cc1 | 10µM* | -17% | 3% | ?
NC(=O)c1ccc(Cn2c(C(=O)c3cc(Cl)c(N)c(Cl)c3)c3ccccc3[n+]2[O-])cc1 | ? | . | -1% | ?
CC1(C)NC(=O)N(CCCC(=O)Nc2ccc(C(F)(F)F)cc2)C1=O | 4% | . | 3% | -29%
c1ccc(C2[C@H]3CN(CC4CCCCC4)[C@H](c4ccccc4)C34CC2(c2ccccc2)C4)cc1 (stereo partly specified) | ? | 11% | -4% | ?
COc1cc(CCN2C(=O)c3cccc4cccc(c34)C2=O)c(S(=O)(=O)N2CCCCCC2)cc1OC | ? | ? | 3% | 2.3µM*
COc1ccc([C@]23Cc4cc(OC)c(OC)cc4C(O2)c2c(cc(C)n(Cc4ccccc4)c2=O)O3)cc1 | ? | 2% | -4%[6.58 µM] | 1.5µM*
C/C(=N\NC(=O)c1ccc([N+](=O)[O-])cc1)c1c(O)cc(C)oc1=O | -14% | . | -7% | 7%
O=C(CCl)NCCCCCCCCCNC(=O)CCl | 1.9µM* | -45% | ? | 1.5µM*
O=C1NC(=Nc2ccc(F)cc2)SC1Cc1ccc(F)cc1 (stereo unspecified) | 9.3µM* | 3% | 1% | 8.3µM*
COC(=O)C1=C(c2cccc(C#N)c2)C[C@@H]2CC[C@H]1N2C(=O)NCCc1ccccc1 | ? | . | 2% | ?
CCc1cccc(NC2c3ccccc3C(=O)N2c2cccnc2)c1 (stereo unspecified) | ? | -33% | 3% | 57%
Cc1ccc[n+](CC(=O)c2ccc(Br)cc2)c1C | ? | 18% | 1% | 63%
O=C(O)C(O)(c1ccc(-c2ccccc2)cc1)c1ccc(-c2ccccc2)cc1 | . | 6% | . | .
CCOc1cc(C2C(C(=O)c3ccco3)=C(O)C(=O)N2CC2CCCO2)ccc1O (stereo unspecified) | 9% | 18% | -1% | 31%
Cc1ccc(NC(=O)CCN2C(=O)c3ccccc3Sc3ncccc32)cc1 | -24% | -7% | 1% | ?
COc1ccc2cc(C(=O)C3CCCN(C(=O)c4cccnc4)C3)ccc2c1 (stereo unspecified) | 14% | -3% | 0% | 12µM*
O=c1cc(N=Nc2ccc(O)cc2)[nH]c(=O)[nH]1 | . | 0% | . | .
COCCN(CC(=O)Nc1cccc(C)c1C)C(=O)c1oc2ccccc2c1C | . | . | 0% | .
O=[N+]([O-])c1cc(C(F)(F)F)ccc1N1CCCC(O)C1 (stereo unspecified) | 8% | . | 0% | 10%
Cc1ccc(NC(=O)C2CCN(S(=O)(=O)c3cccs3)CC2)cc1 | ? | . | 0% | ?
Cc1oc(-c2ccccc2Cl)nc1CN1CCCCC1c1cccnc1 (stereo unspecified) | 12µM* | 4% | 0% | ?
